Source: PubChem BioAssay AID1159580 (chemical genetic matrix, 2015)
Where “and” joins values, the source holds several entries; their conditions need not be identical. Identical values can stand only once. The whole screen tested about 5,500 compounds, of which about 2,000 (36%) were called active. Roughly 18% stayed inconclusive and do not appear here. Cut-off read from the data, not from the text of the source: active = normalized growth mostly below about 0.91 (no sharp cut-off); inconclusive = no clear call, values can overlap the other calls; inactive = mostly above about 0.92. The list shows a part of the results.

Assay: chemical genetic growth profiling, strain panel (AID 1159580);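 note: tested at 20 µM; growth read once vehicle control cultures reached saturation at 30 °C; 1 = growth at the plate median or of vehicle wells; lower values mean less growth of the strain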
Details: S. cerevisiae deletion strains, growth OD

## CC(=O)NO
Locus YAL013W, strain DEP1, stronger effect = lower value
  normalized growth: 0.955 (inactive)
Locus YAL021C, strain ccr4, stronger effect = lower value
  normalized growth: 0.968 (inactive)
Locus YAL026C, strain drs2, stronger effect = lower value
  normalized growth: 0.997 (inactive)
Locus YAL030W, strain snc1, stronger effect = lower value
  normalized growth: 0.99 (inactive)
Locus YBL061C, strain skt5, stronger effect = lower value
  normalized growth: 0.969 (inactive)
Locus YBR009C, strain hhf1, stronger effect = lower value
  normalized growth: 0.942 (inactive)
Locus YBR021W, strain FUR4, stronger effect = lower value
  normalized growth: 0.604 (active)
Locus YBR023C, strain chs3, stronger effect = lower value
  normalized growth: 0.964 (inactive)
Locus YBR171W, strain sec66, stronger effect = lower value
  normalized growth: 0.963 (inactive)
Locus YBR229C, strain ROT2, stronger effect = lower value
  normalized growth: 1.01 (inactive)
Locus YBR231C, strain swc5, stronger effect = lower value
  normalized growth: 0.995 (inactive)
Locus YBR279W, strain paf1, stronger effect = lower value
  normalized growth: 0.973 (inactive)
Locus YCL011C, strain gbp2, stronger effect = lower value
  normalized growth: 0.949 (inactive)
Locus YCL016C, strain dcc1, stronger effect = lower value
  normalized growth: 0.937 (inactive)
Locus YCL029C, strain bik1, stronger effect = lower value
  normalized growth: 0.999 (inactive)
Locus YCL061C, strain MRC1, stronger effect = lower value
  normalized growth: 0.968 (inactive)
Locus YCL069W, strain vba3, stronger effect = lower value
  normalized growth: 0.974 (inactive)
Locus YCR088W, strain abp1, stronger effect = lower value
  normalized growth: 0.979 (inactive)
Locus YDL005C, strain med2, stronger effect = lower value
  normalized growth: 0.982 (inactive)
Locus YDL035C, strain GPR1, stronger effect = lower value
  normalized growth: 0.973 (inactive)
Locus YDL040C, strain nat1, stronger effect = lower value
  normalized growth: 0.979 (inactive)
Locus YDL074C, strain BRE1, stronger effect = lower value
  normalized growth: 0.977 (inactive)
Locus YDL101C, strain DUN1, stronger effect = lower value
  normalized growth: 1.02 (inactive)
Locus YDL185W, strain tfp1, stronger effect = lower value
  normalized growth: 0.992 (inactive)
Locus YDL192W, strain arf1, stronger effect = lower value
  normalized growth: 0.989 (inactive)
Locus YDR001C, strain nth1, stronger effect = lower value
  normalized growth: 0.982 (inactive)
Locus YDR069C, strain doa4, stronger effect = lower value
  normalized growth: 1.01 (inactive)
Locus YDR101C, strain arx1, stronger effect = lower value
  normalized growth: 1 (inactive)
Locus YDR137W, strain rgp1, stronger effect = lower value
  normalized growth: 0.948 (inactive)
Locus YDR150W, strain NUM1, stronger effect = lower value
  normalized growth: 0.991 (inactive)
Locus YDR159W, strain sac3, stronger effect = lower value
  normalized growth: 1 (inactive)
Locus YDR162C, strain NBP2, stronger effect = lower value
  normalized growth: 0.997 (inactive)
Locus YDR195W, strain ref2
  normalized growth: 0.984 (inactive)
Locus YDR297W, strain sur2, stronger effect = lower value
  normalized growth: 0.977 (inactive)
Locus YDR318W, strain mcm21, stronger effect = lower value
  normalized growth: 0.998 (inactive)
Locus YDR334W, strain swr1, stronger effect = lower value
  normalized growth: 0.976 (inactive)
Locus YDR335W, strain msn5, stronger effect = lower value
  normalized growth: 0.983 (inactive)
Locus YDR388W, stronger effect = lower value
  normalized growth: 0.984 (inactive)
Locus YDR392W, strain spt3, stronger effect = lower value
  normalized growth: 0.744 (inactive)
Locus YDR502C, strain sam2, stronger effect = lower value
  normalized growth: 0.973 (inactive)
Locus YEL003W, strain gim4, stronger effect = lower value
  normalized growth: 1 (inactive)
Locus YEL037C, strain rad23, stronger effect = lower value
  normalized growth: 0.977 (inactive)
Locus YEL061C, strain CIN8 (second series), stronger effect = lower value
  normalized growth: 0.985 (inactive)
Locus YEL061C, strain CIN8, stronger effect = lower value
  normalized growth: 1.01 (inactive)
Locus YER015W, strain faa2, stronger effect = lower value
  normalized growth: 0.975 (inactive)
Locus YER016W, strain bim1, stronger effect = lower value
  normalized growth: 0.996 (inactive)
Locus YER110C, stronger effect = lower value
  normalized growth: 0.987 (inactive)
Locus YER111C, strain swi4, stronger effect = lower value
  normalized growth: 0.965 (inactive)
Locus YER155C, strain BEM2 (second series), stronger effect = lower value
  normalized growth: 0.996 (inactive)
Locus YER155C, strain BEM2, stronger effect = lower value
  normalized growth: 1.03 (inactive)
Locus YER167W, strain BCK2, stronger effect = lower value
  normalized growth: 1.02 (inactive)
Locus YFR010W, strain ubp6, stronger effect = lower value
  normalized growth: 0.974 (inactive)
Locus YGL078C, strain dbp3, stronger effect = lower value
  normalized growth: 0.997 (inactive)
Locus YGL086W, strain mad1, stronger effect = lower value
  normalized growth: 0.991 (inactive)
Locus YGL167C, strain pmr1, stronger effect = lower value
  normalized growth: 0.978 (inactive)
Locus YGL173C, strain kem1, stronger effect = lower value
  normalized growth: 0.984 (inactive)
Locus YGL227W, strain vid30, stronger effect = lower value
  normalized growth: 0.974 (inactive)
Locus YGL240W, strain doc1, stronger effect = lower value
  normalized growth: 0.963 (inactive)
Locus YGL248W, strain PDE1, stronger effect = lower value
  normalized growth: 0.97 (inactive)
Locus YGL253W, strain hxk2, stronger effect = lower value
  normalized growth: 0.965 (inactive)
Locus YGR135W, strain pre9, stronger effect = lower value
  normalized growth: 0.907 (inactive)
Locus YGR252W, strain gcn5, stronger effect = lower value
  normalized growth: 0.797 (inactive)
Locus YHR013C, strain ard1, stronger effect = lower value
  normalized growth: 0.888 (inactive)
Locus YHR027C, strain rpn1, stronger effect = lower value
  normalized growth: 0.999 (inactive)
Locus YHR030C, strain SLT2, stronger effect = lower value
  normalized growth: 0.94 (inactive) and 0.998 (inactive)
Locus YHR079C, strain IRE1 (second series), stronger effect = lower value
  normalized growth: 0.997 (inactive)
Locus YHR079C, strain IRE1, stronger effect = lower value
  normalized growth: 0.975 (inactive)
Locus YHR094C, strain hxt1, stronger effect = lower value
  normalized growth: 0.997 (inactive)
Locus YHR129C, strain ARP1, stronger effect = lower value
  normalized growth: 1 (inactive)
Locus YHR142W, strain chs7, stronger effect = lower value
  normalized growth: 0.915 (inactive)
Locus YHR200W, strain rpn10, stronger effect = lower value
  normalized growth: 0.991 (inactive)
Locus YIL066C, strain RNR3, stronger effect = lower value
  normalized growth: 0.979 (inactive)
Locus YIL073C, strain SPO22, stronger effect = lower value
  normalized growth: 0.898 (inactive)
Locus YIL125W, strain kgd1, stronger effect = lower value
  normalized growth: 0.99 (inactive)
Locus YIR030C, strain dcg1, stronger effect = lower value
  normalized growth: 1 (inactive)
Locus YJL092W, strain hpr5, stronger effect = lower value
  normalized growth: 0.974 (inactive)
Locus YJL095W, strain BCK1 (second series), stronger effect = lower value
  normalized growth: 0.98 (inactive)
Locus YJL095W, strain BCK1, stronger effect = lower value
  normalized growth: 0.748 (active) and 1 (inactive)
Locus YJL115W, strain asf1, stronger effect = lower value
  normalized growth: 0.954 (inactive)
Locus YJL129C, strain trk1, stronger effect = lower value
  normalized growth: 0.962 (inactive)
Locus YJL134W, strain LCB3, stronger effect = lower value
  normalized growth: 1.01 (inactive)
Locus YJL154C, strain vps35, stronger effect = lower value
  normalized growth: 0.983 (inactive)
Locus YJL164C, strain tpk1, stronger effect = lower value
  normalized growth: 0.966 (inactive)
Locus YJL166W, strain qcr8, stronger effect = lower value
  normalized growth: 0.931 (inactive)
Locus YJL168C, strain set2, stronger effect = lower value
  normalized growth: 0.993 (inactive)
Locus YJL187C, strain SWE1 (second series), stronger effect = lower value
  normalized growth: 0.954 (inactive)
